# Shown are actives, neighbours in structure and some others; about 19% of the full set was active somewhere.
# IL1B secr inh = blocks inflammasome-driven IL-1 beta release; THP-1 LPS/ATP IL-1B secretion, AlphaLISA, 16 h; hits give low values; activity change, % at 57.5 µM; hit rate 4.7% among 360,000; in the data active means activity change below about -50%; inconclusive means mostly about -30% to -49%
#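 THP-1 cells pretreated 1 hr with compounds (up to 57.5 uM final), then stimulated with LPS (250 ng/mL final) plus ATP (1.25 mM final); secreted IL-1B measured by AlphaLISA after 16 hr, decreased signal indicating inhibition.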
# HT1080-NT tox = kills 2HG-producing HT-1080-NT fibrosarcoma cells; HT-1080-NT fibrosarcoma viability, CellTiter-Glo ATP luminescence, 48 h; Potency, µM (doses to about 46.1 µM), actives largely listed as cytotoxic; hit rate 1.6% among 360,000; AID 686970;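 further: NT is the 2HG producing partner of a matched IDH1 knockdown line; nearly all actives have a fitted effect of over 55% in size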
#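 Compounds were tested in concentration-response format on HT-1080-NT cells for 48 hours at 37 degrees C. Cell viability came from CellTiter-Glo luminescence; curves were classified by r2, response magnitude and activity.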
# DT40 TDP1 no CPT = qHTS for Inhibitors of human tyrosyl-DNA phosphodiesterase 1 (TDP1): qHTS in cells in absence of CPT; DT40 Tdp1-/- hTDP1 cells, no CPT, ATP luminescence, 48 h; Potency, µM (top dose mostly 46.2 µM), usual class: inhibitors; hit rate 15% among 420,000; AID 686978, 2013; further: nearly all actives have a fitted effect of over 55% in size
#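 Cells were dispensed at 400 per well, compounds added by pin tool, plates incubated ≥48 hr at 37 °C, then CellTiter-Glo added for 30 min at room temperature before luminescence reading. Line: DT40 Tdp1-/- complemented with hTDP1; camptothecin omitted.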
# TDP1 cell CPT = DT40-hTDP1 cell growth loss with CPT. chicken DT40 Tdp1-/-;hTDP1 cells + 20 nM CPT, ATP luminescence, 48 h. Potency, µM (doses to about 46.2 µM), actives largely listed as inhibitors. hit rate 12% among 420,000; further: nearly all actives have a fitted effect of over 55% in size
#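 Chicken DT40 Tdp1-/- cells complemented with human TDP1, 400 cells/well, exposed to compounds plus 20 nM camptothecin for at least 48 h at 37 C; viability read as ATP content by CellTiter-Glo luminescence.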
# HT1080 IDH1KD tx = HT-1080 IDH1 knockdown cell toxicity (counter line) | HT-1080 IDH1 knockdown viability, ATP luminescence, 48 h | Potency, µM (highest dose often 46.1 µM), most hits filed as cytotoxic | hit rate 2% among 360,000
#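 IDH1KD HT-1080 cells, 750/well, RPMI + 5% FBS; compound pinned after 2 h settling; 48 h, 37 °C; CellTiter-Glo luminescence; % activity normalised to DMSO and no-cell wells; curves fitted, classed by r2 and efficacy.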
# ELG1 DNA repair = blocks ELG1-dependent DNA repair in HEK293T cells. HEK293T ELG1-luciferase reporter, luminescence, 16 h; DNA damage induced by 5-fluorouridine. Potency, µM (highest dose often 46.1 µM), hits mostly inhibitors. hit rate 2.3% among 330,000; further: nearly all actives have a fitted effect of over 55% in size
#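 DMSO vehicle served as the neutral condition. Each well held 2,000 cells given 5-fluorouridine plus compound; after 16 hr at 37 °C/5% CO2, ONE-Glo was added and luciferase measured 30 min later.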
# Hits are given with their value; i = inactive; ? = inconclusive; nt = no result shown; [ ] = another dose, or the depositor's remark. Unless noted, the call rests on the fitted dose curve; in most records, active means well fitted curve in the direction sought with a large enough effect; inconclusive means small, poorly fitted or top-dose-only effect, or another doubt; inactive means no such curve, though single readings can be large; an effect the other way counts as inactive or inconclusive.
SMILES,IL1B secr inh,HT1080-NT tox,DT40 TDP1 no CPT,TDP1 cell CPT,HT1080 IDH1KD tx,ELG1 DNA repair
O=c1oc(-c2ccccc2F)nc2c1cnn2-c1ccccc1,i,i,23µM,?,i[9.24 µM],i
COc1ccc(C(=O)CCN2CCC(C)CC2)cc1,i,?,11.6µM,13µM,?,i
COc1ccc(CN2CCC3(CC2)c2ccccc2[C@@H](NC(=O)c2ccsc2)[C@@H]3OC)cc1O,nt,nt,i,?,nt,nt
O=C(Oc1ccccc1C(=O)Nc1ccccc1)c1ccccc1Br,?,?,20.6µM,18.4µM,7.31µM,?
Cc1ccc(C(=O)CSc2nc3cc(S(=O)(=O)N4CCOCC4)ccc3o2)cc1,i,i,?,18µM,i,i
COc1ccc(-c2nc3ccccc3s2)cc1NC(=O)c1ccccc1OC,nt,nt,20.6µM,5.17µM,nt,nt
COc1ccc(C(=O)NC2CC(C)(C)Cc3c2cnn3-c2ccccc2C)c(OC)c1OC (stereo unspecified),i,i,16.4µM,23.1µM,i,?
Cc1cc(C(=O)NCc2nc(-c3ccccc3NC(=O)C3CCCO3)oc2C)nc(C)n1 (stereo unspecified),nt,nt,i,i,nt,nt
CCOC(=O)C(=O)Nc1nccs1,i,i,i,i,i,i
CCOC(=O)c1sc2nc(CC(=O)OC)nc(NCc3ccc(Cl)cc3)c2c1C,?,i,5.8µM,4.1µM,i,5.8µM
CCn1cc(-c2cc(C(=O)O)c3ccccc3n2)cn1,i,i,?,9.2µM,?,i
CC1CCCCN1CCNC(=O)c1cc2c(-c3ccccc3F)nn(C)c2s1 (stereo unspecified),i,i,?,?,i,i
Cc1ccc(S(=O)(=O)N(C)C[C@H]2OCc3cn(nn3)CCCC(=O)N([C@H](C)CO)C[C@@H]2C)cc1,i,i,i,i,i,nt
CC(=O)Nc1ccc(NC(=O)C(NC(=O)C2CCC(C)CC2)C(C)C)cc1 (stereo unspecified),nt,nt,i,i,nt,nt
COc1ccc(-c2ccnc(SCC(=O)Nc3ccccn3)n2)cc1,i,i,18.4µM,?,i[9.24 µM],i
Cc1ccc(S(=O)(=O)N2C[C@H]3N(C(=O)OC(C)C)N(C(=O)OC(C)C)C[C@H](OC(=O)Nc4cccs4)[C@@]3(O)C2)cc1,-80,i,23µM,?,i,nt
O=C(c1cc(Cl)nc2ccccc12)N1CCCCC1,i,i,i,i,i[9.24 µM],i
COc1ccc(-c2[nH]c(-c3ccc(C(=O)O)cc3)nc2-c2ccccc2)cc1,i,i,i,i,i,?
CC1(C)CC(=O)c2cc(OCC(=O)N3CCN(c4ccccc4F)CC3)ccc2O1,i,i,i,i,i,i
CCc1cc(Cl)c(OC)c(C(=O)NC[C@@H]2CCCN2CC)c1O,i,?,25.9µM,?,?,nt
Cc1ccc(CN2CCN(C3CCN(C(=O)OC(C)(C)C)CC3)C(=O)C2=O)cc1,nt,nt,i,i,nt,nt
Cc1ccc(N2C(N)=C(C#N)C3(C(=O)N(C)c4ccccc43)C3=C2CC(C)(C)CC3=O)cc1Cl (stereo unspecified),i,i,16µM,?,i,?
Cc1ccc(C)c2[nH]c(=O)c(CN(CC3CCCO3)S(=O)(=O)c3ccc4c(c3)OCCO4)cc12 (stereo unspecified),i,i,16µM,?,i,i
C=CCn1c(N)c(C(=O)OC(C)CC)c2nc3ccccc3nc21 (stereo unspecified),?,i,?,i,i,i
Cc1cccc2cc(CN(CCCN(C)C)C(=S)NCCc3ccccc3)c(=O)[nH]c12,-51,i,16µM,21µM,i,i
SMILES,IL1B secr inh,HT1080-NT tox,DT40 TDP1 no CPT,TDP1 cell CPT,HT1080 IDH1KD tx,ELG1 DNA repair
O=S(=O)(NCc1ccccc1)NCc1ccc(Cl)cc1Cl,i,i,i,?,i,i
CCN(CC)CCCNC(=O)Cn1nc(C)n2c(cc3sccc32)c1=O,nt,nt,i,i,nt,nt
CCN(CC)S(=O)(=O)c1cc(C(=O)N2CCc3ccccc32)ccc1Cl,i,?,9.2µM,?,?,?
CC(=O)Oc1ccc(N(C(C)=O)S(=O)(=O)c2cccs2)c2ccccc12,i,?,?,12µM,18µM,15µM
COc1cc(NC(=S)NCCC(c2ccccc2)c2ccccc2)cc(OC)c1,i,i,18µM,?,?,i
O=C(/C=C/c1cn(-c2ccccc2)nc1-c1ccc2c(c1)OCCO2)NCCO,i,i,i,i,i,?
Cc1cc2ccccc2n1CCNC(=O)c1cccc(Br)c1,nt,nt,12µM,21µM,nt,nt
Cc1cc(C)c2oc(C(=O)NCCc3ccc(S(N)(=O)=O)cc3)cc(=O)c2c1,i,i,?,i,i,i
COc1ccc(N(CC(=O)N2CCN(C)CC2)S(=O)(=O)c2cc(C)ccc2OC)cc1Cl,i,i,i,i,i,i
COc1ccc(-c2cc(C(F)(F)F)nc(SCC(=O)N(C)Cc3cn(C)nc3C)n2)cc1OC,i,i,11.6µM,18.4µM,i,?
COc1ccccc1-c1cncnc1-n1ccnc1,nt,nt,i,i,nt,nt
COc1ccccc1Cc1c(-c2ccc(OC)c(OC)c2)nc2ccc(Cl)cn12,i,?,?,?,?,nt
O=C(C1CCN(S(=O)(=O)c2cccc3cccnc23)CC1)N1CCN(c2ccc(Cl)cc2)CC1,i,i,?,?,i,18µM
O=C(CCCN1C(=O)/C(=C/c2ccccc2Cl)SC1=S)Nc1ccccn1,-81,i,?,?,i,?
O=C(CSc1nc2nn(-c3ccccc3)c(=O)c-2c2n1CCCCC2)Nc1ccc(F)c(F)c1,i,i,?,?,i,?
CC(=O)c1cccc(NC(=O)COc2ccc3oc(=O)cc(C)c3c2)c1,i,i,?,18µM,i,?
Cc1cccc(CS(=O)(=O)c2nnc([C@H](Cc3ccccc3)NC(=O)OC(C)(C)C)o2)c1,?,5µM,1.5µM,1.3µM,2.8µM,i
O=C(COC(=O)CCc1ccc(S(=O)(=O)N2CCOCC2)cc1)NCc1ccccc1Cl,i,i,i,i,i,i
COc1ccc(NC(=O)Nc2ccc(Cc3ccncc3)cc2)c(OC)c1,-51,i,i,i,i,i
c1ccc(-c2nc3ccccc3[nH]2)cc1,i,i,i,?,i,?
N/C(=N\c1nc2c(c(=O)[nH]1)CCC2)Nc1cccc2ccccc12,i,i,?,?,i,i
Cc1cc(OC(=O)c2ccccc2Br)cc(=O)n1C,i,i,?,21µM,i,?
CCCCN1C(=O)C(C#N)CC2=C1CC(C)(C)CC2=O (stereo unspecified),i,i,i,i,i,nt
C=CCC[C@H](Cc1ccc(F)cc1)C(=O)OC[C@H](Cc1c[nH]c2ccccc12)NC(=O)[C@H](CC=C)CC(=O)NCCO,?,i,18.4µM,?,i,i
CCOc1ccc(-c2nnn(CC(=O)c3ccc4c(c3)OCCO4)n2)cc1OCC,i,i,18µM,?,?,i
CCCCn1nnnc1C(CC)N1CCN(C/C=C/c2ccccc2)CC1 (stereo unspecified),i,i,?,?,i,nt
